The nature of test [1]: qHTS assay to identify small molecule agonists of the hypoxia (HIF-1) signaling pathway - cell viability counter screen (AID 1224844; calls by dose curve; note: nearly all actives have a fitted effect of over 50% in size). In a few lines: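 Multiplexed with the HRE beta-lactamase assay, this viability read used CellTiter-Glo luminescence (30 min, RT) on HRE-bla ME-180 cells treated 17 hrs with compounds in 0.5% dialyzed FBS medium.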
The nature of test [2]: qHTS assay to identify small molecule agonists of H2AX (AID 1224845; active = well fitted activation curve with a large enough effect in the signal ratio in the repeat runs, not every such curve was filed as active; the % refers to the signal ratio). In a few lines: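 Wild-type CHO-K1 cells, plated overnight, exposed 3hr at 37C to 15 concentrations (0.76% DMSO final). Lysed, then HTRF anti-pH2AX (S139) cryptate and anti-H2AX-d2 antibodies, 24 hr room temperature; 665/620 nm emission read.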
For orientation: In qHTS, concentration-response curves come from the screen itself.

A short description of test [3]: qHTS assay to identify small molecule agonists of the hypoxia (HIF-1) signaling pathway (AID 1224846; active = well fitted activation curve with a large enough effect in the signal ratio in the repeat runs, not every such curve was filed as active; the % refers to the signal ratio). In outline:
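Hypoxia-pathway activation was scored as increased beta-lactamase from an HRE-controlled reporter in ME-180 cells; plated at 2,000 cells per well with 0.5% dialyzed FBS, they were exposed 17 hrs to compounds and then given CCF4-AM.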

Test [4] is described as follows: qHTS assay to identify small molecule agonists of the estrogen related receptor (ERR) signaling pathway from Tox21 library (AID 1224849; calls by dose curve; note: nearly all actives have a fitted effect of over 15% in size). Conditions: ERR reporter cell line, ONE-Glo luciferase, 18 h; at 92.4 µM (top of the series) unless noted. In outline: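 Six hours post-seeding at 37 C/5% CO2, ERR cells receive DMSO-solubilised compounds; after 18 h at 37 C, ONE-Glo reagent is applied and luminescence recorded.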

Test [5] can be described thus: qHTS RealTime-Glo MT Cell Viability Assay in HepG2 cells - 24 hour (AID 1224867). Note: nearly all actives have a fitted effect of over 50% in size. In a few lines:
(§1)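 Cells + NanoLuc/prosubstrate dispensed (600 cells/well) → 5 h at 37 C/5% CO2 → compounds in DMSO transferred → 40 h incubation at 37 C, luminescence read at 0, 8, 16, 24, 32, 40 h.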

A short description of test [6]: A CellTox Green Cytotoxicity Assay to monitor cytotoxicity in HEK293 cells - 0 hour (AID 1224869). Note: nearly all actives have a fitted effect of over 50% in size. In a few lines: (§2)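 Seeding of HEK293 cells together with cytotoxicity dye preceded a 5 h incubation at 37 C/5% CO2. Test compounds in DMSO were then added and fluorescence monitored across 40 h.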
The nature of test [7]: qHTS RealTime-Glo MT Cell Viability Assay in HepG2 cells - 40 hour (AID 1224870). Note: nearly all actives have a fitted effect of over 50% in size. In a few lines:
(§3)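 HepG2 cells (600/well) mixed with RealTime-Glo MT reagent, settled 5 h at 37 C/5% CO2 before compound addition. Nonlytic NanoLuc luminescence from viable-cell prosubstrate reduction read repeatedly during 40 h treatment at 37 C.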

Test [8] can be described thus: A CellTox Green Cytotoxicity Assay to monitor cytotoxicity in HEK293 cells - 40 hour (AID 1224871). Note: nearly all actives have a fitted effect of over 45% in size. In a few lines:
as §2

Test [9] is described as follows: qHTS RealTime-Glo MT Cell Viability Assay in HepG2 cells - 8 hour (AID 1224873). Note: nearly all actives have a fitted effect of over 55% in size. In outline: as §3
A short description of test [10]: A CellTox Green Cytotoxicity Assay to monitor cytotoxicity in HEK293 cells - 24 hour (AID 1224875). Note: nearly all actives have a fitted effect of over 45% in size. In outline:
as §2

Test [11] is described as follows: A CellTox Green Cytotoxicity Assay to monitor cytotoxicity in HepG2 cells - 16 hour (AID 1224876). Note: nearly all actives have a fitted effect of over 45% in size. In a few lines:
(§4)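 Nonlytic assay: viable cells exclude the dye, so fluorescence scales with cell death. HepG2 at 600 cells/well, compounds added after 5 h, signal read across 40 h.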

Test [12] can be described thus: qHTS RealTime-Glo MT Cell Viability Assay in HepG2 cells - 32 hour (AID 1224877). Note: nearly all actives have a fitted effect of over 55% in size. In outline:
as §1

Test [13] in a line: A CellTox Green Cytotoxicity Assay to monitor cytotoxicity in HepG2 cells - 24 hour (AID 1224878). Note: nearly all actives have a fitted effect of over 45% in size. In a few lines:
as §4

Test [14] can be described thus: A CellTox Green Cytotoxicity Assay to monitor cytotoxicity in HepG2 cells - 40 hour (AID 1224879). Note: nearly all actives have a fitted effect of over 40% in size. In a few lines:
as §4

The nature of test [15]: qHTS RealTime-Glo MT Cell Viability Assay in HEK293 cells - 0 hour (AID 1224880). Note: nearly all actives have a fitted effect of over 45% in size. Note: potency is the fitted concentration of half-maximal effect. In a few lines: (§5)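 Tox21 screen in HEK293 using RealTime-Glo MT chemistry, with cells and reagent co-dispensed. Luminescence proportional to viable cell number was captured at intervals during 40 h compound exposure at 37 C.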
Test [16] is described as follows: qHTS assay to identify small molecule agonists of H2AX - cell viability counter screen (AID 1224847; calls by dose curve; note: top concentration of the series differs between compounds; nearly all actives have a fitted effect of over 30% in size). In a few lines: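 For this counter screen, overnight-attached CHO-K1 cells received test compounds (15 concentrations, 0.76% DMSO final); 3 hr later at 37C, CellTiter-Glo reagent was added and luminescence recorded after 30 min at room temperature.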
Test [17] in a line: qHTS RealTime-Glo MT Cell Viability Assay in HEK293 cells - 32 hour (AID 1224868). In outline: (§6)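 Tox21 10K qHTS, HEK293, 600 cells/well, RealTime-Glo reagent co-dispensed with cells; 5 h preincubation, compound by pintool, 37 C, luminescence at 0–40 h.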
Test [18] can be described thus: qHTS RealTime-Glo MT Cell Viability Assay in HEK293 cells - 16 hour (AID 1224872). In a few lines: as §6
Test [19] can be described thus: qHTS RealTime-Glo MT Cell Viability Assay in HEK293 cells - 40 hour (AID 1224874). Note: nearly all actives have a fitted effect of over 50% in size. Conditions: RealTime-Glo luminescence; max response: hits give low values. In outline: as §5
Test [20] is described as follows: qHTS assay to identify small molecule antagonists of the estrogen related receptor (ERR) signaling pathway from Tox21 library (AID 1224848). Note: nearly all actives have a fitted effect of over 50% in size. In outline:
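Luminescent reporter read-out (ONE-Glo) from NTP's ERR cell line after 18 h treatment at 37 C with DMSO-dissolved Tox21 compounds; cells pre-plated 6 h beforehand at 2,000 per well.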

The record followed here is PubChem BioAssay (Tox21).

Unmarked numbers belong to inactive results. Records with an inconclusive call do not appear. Calls of active or inactive are those of the source. Unless noted, calls come from the whole dose curve; as a rule, active = well fitted curve in the direction sought with a large enough effect in the repeat runs; inconclusive = weak or mixed curves; inactive = no such curve, though single readings can be large; an effect the other way counts as inactive or inconclusive.
% is set by controls: 0 for no effect and ±100 for the full control effect.

On to `CCCCC(CC)COCCCN` (stereo not drawn), for which the Potency result in test [1], in test [2], in [5], in [6], in test [7] and in [8] was “inactive” each time. The Potency result in test [9], in test [10], in test [11], in [12], in test [13] and in [14] was “inactive” throughout. The Potency entry in test [15] was “inactive”. Moreover, in test [3], the outcome was inactive. The activity change, positive = activation in [4] is -26.6%.
Turning to `CC(=O)OCCc1ccccc1`, the Potency result in test [1], in [2], in test [16], in test [5], in test [17] and in test [6] was “inactive” each time. The Potency result in test [8], in test [18], in test [9], in test [10], in test [11] and in test [12] was “inactive” each time. Besides, the Potency result in [13], in [14] and in test [15] was “inactive” throughout. Further, the compound was classed as inactive in test [3]. Further, in [19], the max response is 10.1%.
For the compound `CCOc1nc2cccc(C(=O)O)c2n1Cc1ccc(-c2ccccc2-c2nn[nH]n2)cc1`, the Potency entry in test [1], in [2], in test [16], in [20], in [5] and in test [17] was “inactive” in each case. The Potency entry in test [6], in test [7], in [8], in test [18], in test [9] and in test [10] was “inactive” each time. Also, the Potency entry in [11], in test [12], in [13], in [14] and in test [15] was “inactive” each time. In test [4], the activity change, positive = activation was 4.21% [at 42.5 µM]. Besides, in test [19], the max response is 9.75%.
As to `CCN(CC)C(C)CN1c2ccccc2Sc2ccccc21` (stereo not drawn), the Potency result in [1], in test [2], in test [16], in test [5], in [17] and in test [6] was “inactive” throughout. Also, the Potency result in test [8], in test [18], in test [9], in test [10], in test [12] and in test [13] was “inactive” each time. The Potency result in test [14] and in test [15] was “inactive” in each case. The call in test [3] was inactive.
For `O=C(NS(=O)(=O)/C=C/c1cccs1)c1ccc(F)cc1Br`, the Potency entry in test [1], in [2], in [16], in test [5], in test [6] and in test [7] was “inactive” throughout. For the same compound, the Potency result in [8], in test [18], in test [9], in test [10], in test [11] and in test [12] was “inactive” in each case. Also, the Potency entry in test [13] and in test [14] was “inactive” in each case. The call in test [3] was inactive. In addition, the Potency in [15] was 19.5 µM (active).
Take `SC1CCCC1`: the Potency result in test [1], in test [2], in [16], in test [5], in test [17] and in [6] was “inactive” throughout. Also, the Potency result in [8], in test [18], in [9], in [10], in [11] and in test [12] was “inactive” each time. Also, the Potency entry in test [13], in test [14] and in test [15] was “inactive” each time. For the same compound, the call in test [3] was inactive. Besides, the max response in test [19] is 8.94%.
Consider `N=C(N=C(N)N)N1CCOCC1`, for which the Potency result in [1], in [2], in [16], in [20], in [5] and in test [17] was “inactive” each time. In addition, the Potency result in test [6], in [7], in [8], in test [18], in test [9] and in [10] was “inactive” in each case. In addition, the Potency entry in test [11], in [12], in test [13], in test [14] and in test [15] was “inactive” each time. For the same compound, the activity change, positive = activation in test [4] was 10.8% [at 42.5 µM]. Also, the max response in test [19] was 6.38%.
